# Experimental data reported in PubChem BioAssay (NCI).
# Compounds without any hit were thinned out: in the full panel of roughly 83,000, 20% have a hit.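 Plates (96-well) were seeded with cells, treated with compound at one concentration, and incubated for 48 hours before percent growth was determined.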 Active and inactive are the calls of the source.
# System: HL-60(TB) leukemia
# Experiment: NCI-60 one-dose screen, 48 h (100 = growth as untreated, 0 = no growth, -100 = all killed)
# Conditions: 10 µM unless noted
# Description: Growth inhibition of the HL-60(TB) human tumor cell line is measured as a screen for anti-cancer activity. Cells are grown in 96 well plates and exposed to the test compound for 48 hours. Compounds are tested at a single concentration, which is 10^-5 M for most compounds. The reported endpoint is percent growth (GI% or GIPRCNT), where numbers from 0 - 100% represent growth inhibition, and numbers from -100% - 0 represent cell death. For example, a value of 40 represents 60% growth inhibition. A value of 0 means no net growth occurred over the course of the experiment. A value of -40 indicates 40% of cells at the beginning of the experiment died by the end of the experiment. A value of -100 means all cells are dead at the end of the experiment.
# NCI-60 Human Tumor Cell Lines Screen was performed using the standard one-dose NCI protocol, which is described in more detail at https://dtp.cancer.gov/discovery_development/nci-60/default.htm.
# Compounds with GIPRCNT values below 10 were considered active. Activity score was based on GIPRCNT using the following formula: […]
# Score is 0 for GIPRCNT values of 100 or above, 50 for GIPRCNT values of 0, and 100 for GIPRCNT values of -100.
row,Compound,growth
1,Nc1ncnc2n[nH]nc12,83.5% (inactive)
2,C[C@@H]1C[C@@]2(C)[C@@H](CC[C@@H]3[C@@H]2CC[C@]2(C)C(=O)CC[C@@H]32)CC1=O,74.6% (inactive)
3,COc1cc([C@@H]2c3cc4c(cc3[C@H](OC(C)=O)[C@H]3COC(=O)[C@H]23)OCO4)cc(OC)c1OC,-24.8% (active)
4,COc1cc(C=C2c3ccccc3C(=O)c3ccccc32)ccc1OCCCCOc1cc2c(cc1OC)C(=O)N1CCCC1C=N2 (stereo not given),-21.3% (active)
5,COC(=O)[C@@]1(C)CC[C@]2(C)CC[C@]3(C)C4=CC=C5C(=CC(=O)C(O)=C5C)[C@]4(C)CC[C@@]3(C)[C@@H]2C1,-53.1% (active)
6,CCCCCCCCCCCCCC[P+](CCCCCC)(CCCCCC)CCCCCC,43.1% (inactive)
7,CC[C@H](C)[C@H](NC(=O)[C@H]1CCCCN1C)C(=O)N(C)[C@H](C[C@@H](OC(C)=O)c1nc(C(=O)N[C@@H](Cc2ccccc2)C[C@H](C)C(=O)OC)cs1)C(C)C,-38.6% (active)
8,COc1ccc(/C=C\c2cc(OC)c(OC)c(OC)c2)cc1OCC(=O)Nc1nc2ccc(F)cc2s1,33.7% (inactive)
9,O=[N+]([O-])c1cc([N+](=O)[O-])c(Cl)cc1Cl,-40.4% (active)
10,C[C@]12CC[C@H]3[C@@H](CC4SC(N)=NC45C/C(=N/NC(N)=O)CC[C@]35C)[C@@H]1CCC2=O (stereo not given in full),42.8% (inactive)
11,O=C(Nc1ccc([As]=[As]c2ccc(NC(=O)c3ccccc3)cc2)cc1)c1ccccc1 (stereo not given),-53.9% (active)
12,CCCCN1CCCC[C@@H]1C(=O)N[C@H](C(=O)N(C)[C@H](CCc1nc(C(=O)N[C@@H](Cc2ccccc2)C[C@H](C)C(=O)OC)cs1)C(C)C)[C@@H](C)CC,27.5% (inactive)
13,CN(C)C(=O)Oc1ccc(Br)cc1,102% (inactive)
14,Cn1cc(-c2csc(-c3cn(CCCCN4CCCCC4)c4ccccc34)n2)c2cccnc21,-62.3% (active)
15,COc1cc(/C=C\c2cc(OC)c(OC)c(OC)c2)cc(NS(=O)(=O)c2cccc(Cl)c2)c1OC,4.54% (active)
16,COC(=O)[C@@H](C)C[C@H](Cc1cn(C)c2ccccc12)NC(=O)c1csc([C@@H](C[C@H](C(C)C)N(C)C(=O)[C@@H](NC(=O)[C@H]2CCCCN2C)C(C)C)OC(C)=O)n1,-39.1% (active)
17,CC(CC1CCCCC1)NCc1ccccc1 (stereo not given),111% (inactive)
18,Fc1ccc(C2=CCNCC2)cc1,109% (inactive)
19,N#C[S-].[Au+].c1ccc(CN2[CH-]N(Cc3ccccc3)C(c3ccccc3)=C2c2ccccc2)cc1,-44.1% (active)
20,CCC[CH2][Sn]([CH2]CCC)([CH2]CCC)[O]c1ccc(Cl)cc1Cl,-23.9% (active)

row,Compound,growth
1,Cc1cc(N(CCCl)CCCl)ccc1C=Nc1cccnc1,41.4% (inactive)
2,COc1ccc2nc(NC(=O)COc3cc(/C=C\c4cc(OC)c(OC)c(OC)c4)ccc3OC)sc2c1,25% (inactive)
3,O=[N+]([O-])c1cc(I)cc([N+](=O)[O-])c1,125% (inactive)
4,CCCCC1(CCC)C(=O)NC(=S)NC1=O,95.5% (inactive)
5,O=C(O)C1C(C(=O)O)C2(Cl)C(Cl)=C(Cl)C1(Cl)C2(Cl)Cl.[Hg] (stereo not given),68.9% (inactive)
6,CCN(CCO)C(Cc1ccccc1)c1ccccc1 (stereo not given),111% (inactive)
7,CC(=O)O[C@H](C[C@H](C(C)C)N(C)C(=O)[C@@H](NC(=O)[C@H]1CCCCN1C)C(C)C)c1cccc(C(=O)N[C@@H](Cc2ccccc2)C[C@H](C)C(=O)O)n1,-38.1% (active)
8,C/C(=C\c1ccn(-c2ccccc2N)n1)[C@@H]1C[C@@H]2O[C@]2(C)CCC[C@H](C)[C@H](O)[C@@H](C)C(=O)C(C)(C)[C@@H](O)CC(=O)O1,9.72% (active)
9,Cc1cccc(N2CCN(C(C)C#N)CC2)c1 (stereo not given),94.2% (inactive)
10,Cc1ccc(C(=O)NCCCOc2ccc(N)cc2Cl)cc1S(=O)(=O)F,98.8% (inactive)
11,COc1cc(/C=N/C2=C(C#N)C(c3ccco3)c3c(c4cc(C)ccc4oc3=O)O2)cc(OC)c1OC (stereo not given),96.1% (inactive)
12,N/C(=N\N=C\c1ccc(-c2ccccc2)cc1)N[N+](=O)[O-],-16.2% (active)
13,CN(C)CC(C(=O)Cc1ccccc1)c1ccccc1 (stereo not given),66.3% (inactive)
14,O=C([O][Hg][CH2]C1OCCOC1[CH2][Hg][O]C(=O)c1ccccc1)c1ccccc1 (stereo not given),-24.7% (active)
15,CCCC[C@H](NC(=O)[C@H]1CCCCN1C)C(=O)N(C)[C@H](C[C@@H](OC(C)=O)c1nc(C(=O)N[C@@H](Cc2ccccc2)C[C@H](C)C(=O)OCC)cs1)C(C)C,-25.7% (active)
16,CC(=O)/C=C/c1ccc2c(c1)OCO2,104% (inactive)
17,O=C(Nc1ccc(Br)cc1)c1cc(Br)cc(Br)c1O,84.3% (inactive)
18,CN1C(=O)N[C@H]2[C@@H]3NC(=O)c4ccc(Br)n4[C@@H]3C[C@]21O,-20% (active)
19,COc1ccc(/C=C\c2cc(OC)c(OC)c(OC)c2)cc1OCC(=O)Nc1nc2ccc(OC(F)(F)F)cc2s1,52.3% (inactive)
20,ClCCN(CCCl)Cc1ccc(Nc2ccnc3cc(Cl)ccc23)cc1,-38.6% (active)
